# PubChem BioAssay (NCI)
# This is part of a sample that, as a whole, favours compounds with a hit. Of some 83,000 tested, about 20% had one in any assay.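 How to read the values: 0–100, growth inhibition (40 = 60% inhibited); 0, no net growth; -100 to 0, cell death (-40 = 40% of starting cells died; -100 = all dead).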 A number with no mark means an inactive call. Active and inactive are the calls of the source. How the source made its calls: active means growth percent below 10; inactive means the rest.
# What was measured:
# Assay in all cases: NCI-60 one-dose screen, 48 h (100 = growth as untreated, 0 = no growth, -100 = all killed)
# Conditions in all cases: 10 µM unless noted
# DU-145 prostate = test system: DU-145 prostate
# K-562 leukemia = test system: K-562 leukemia
# MALME-3M melanoma = test system: MALME-3M melanoma
# MDA-MB-231 breast = test system: MDA-MB-231 breast
# RXF 393 renal = test system: RXF 393 renal
# SF-268 CNS = test system: SF-268 CNS
# SF-295 CNS = test system: SF-295 CNS
# SF-539 CNS = test system: SF-539 CNS
# UACC-257 melanoma = test system: UACC-257 melanoma
# M14 melanoma = test system: M14 melanoma
# HCT-15 colon = test system: HCT-15 colon
# HT29 colon = test system: HT29 colon
# SNB-75 CNS = test system: SNB-75 CNS
# SNB-19 CNS = test system: SNB-19 CNS
# U251 CNS = test system: U251 CNS
# PC-3 prostate = test system: PC-3 prostate
# SK-MEL-5 melanoma = test system: SK-MEL-5 melanoma
# UACC-62 melanoma = test system: UACC-62 melanoma
# LOX IMVI melanoma = test system: LOX IMVI melanoma
# SK-MEL-28 melanoma = test system: SK-MEL-28 melanoma
SMILES,growth (DU-145 prostate),growth (K-562 leukemia),growth (MALME-3M melanoma),growth (MDA-MB-231 breast),growth (RXF 393 renal),growth (SF-268 CNS),growth (SF-295 CNS),growth (SF-539 CNS),growth (UACC-257 melanoma),growth (M14 melanoma),growth (HCT-15 colon),growth (HT29 colon),growth (SNB-75 CNS),growth (SNB-19 CNS),growth (U251 CNS),growth (PC-3 prostate),growth (SK-MEL-5 melanoma),growth (UACC-62 melanoma),growth (LOX IMVI melanoma),growth (SK-MEL-28 melanoma)
O=C(Nc1ccc(-n2ccc3c(NC(=O)c4ccccc4)ncnc32)cc1)Nc1ccc(Cl)c(Cl)c1,-12.3% (active),-39.8% (active),7.71% (active),26.7%,-18.2% (active),-20.7% (active),-8.32% (active),-22.6% (active),8.87% (active),12%,0.689% (active),-58.2% (active),-5.84% (active),15.6%,-58.6% (active),-52.3% (active),13.7%,48.5%,45.5%,5.26% (active)
O=S1(=O)N(CCNc2nccc(-c3c(-c4cccc(O)c4)nc4sccn34)n2)CCN1Cc1ccccc1,74.1%,46.1%,50.8%,52.6%,68.6%,86%,62.8%,63.9%,37.2%,28.4%,55.7%,37%,70.4%,113%,69%,63%,30.6%,20.7%,28.6%,60.2%
c1ccc(-c2nc3sc(C(c4ccccc4)c4ccccc4)nn3c2-c2ccccc2)cc1,99.9%,106%,86.4%,97.8%,109%,92.6%,98.6%,98%,92.2%,92%,87.9%,94.9%,85%,109%,102%,78.7%,109%,89%,89.4%,102%
CCNc1ncnc2n[nH]nc12,104%,97%,102%,111%,112%,99.5%,95%,101%,92.9%,99.7%,98.4%,100%,94.8%,96.4%,95.3%,82.3%,98.7%,99.3%,102%,107%
CCCC(C)(C)COC(=O)c1cccc(N)c1,106%,87%,92%,106%,123%,97.7%,101%,103%,83.3%,99.4%,113%,78.5%,94.5%,106%,89.1%,78.1%,102%,96.6%,101%,117%
CCCCCCCC(=O)SCC/C=C/[C@@H]1CC(=O)NCc2nc(cs2)C2=N[C@@](C)(CS2)C(=O)N[C@@H](C(C)C)C(=O)N1,10.9%,6.8% (active),10.8%,11.4%,-52.8% (active),18%,2.96% (active),25%,-19.6% (active),15.5%,61%,-22.4% (active),35.8%,20.8%,-33.5% (active),19.6%,-21.3% (active),-25% (active),-91.8% (active),25.3%
Cc1ccc(Cn2cc(COc3ccc4c5ccnc(C)c5n(CCCc5ccccc5)c4c3)nn2)cc1,103%,62.3%,87.9%,75.8%,114%,95.9%,87.7%,89.9%,109%,86.2%,86.2%,71.8%,97.6%,99.4%,110%,81.4%,80.4%,95%,91.1%,104%
COC1=C(OC)C(=O)C=CC1=O,114%,7.24% (active),114%,101%,114%,109%,113%,110%,110%,116%,108%,95.4%,110%,108%,107%,92.7%,111%,94.1%,100%,120%
COc1ccc(-c2ccc(NC(=O)Nc3cccc(C(F)(F)F)c3)c(C)n2)cc1,68.8%,32.5%,90.6%,68.6%,85.9%,74.5%,47.6%,80.8%,61.4%,37.2%,40.9%,47.7%,77.6%,67.8%,50.2%,24.4%,41.6%,63.9%,47.7%,69.3%
CC[C@@]1(O)C(=O)OCc2c1cc1n(c2=O)Cc2c-1nc1ccccc1c2/C=N/OC(C)(C)C,6.82% (active),7.64% (active),-15.3% (active),24.2%,-47.5% (active),2.41% (active),-1.63% (active),-24.4% (active),-44% (active),-18% (active),11.2%,-13.9% (active),0.198% (active),5.74% (active),-37.4% (active),23.6%,-66.3% (active),-58.6% (active),-58.5% (active),14.3%
C#CC(=O)/C=C/CCCCCCC#CC(=O)CCC(=O)C#CCCCCCC/C=C/C(=O)C#C,35.3%,0.258% (active),-68.3% (active),-6.98% (active),-36.7% (active),22.5%,71.7%,-34.5% (active),62.9%,-19.2% (active),12.4%,6.4% (active),56%,32%,18%,12.2%,52.8%,5.38% (active),-70.2% (active),12.8%
CCC(CC(C)C)Nc1ccc(NC(CC)CC(C)C)cc1 (stereo not given),103%,-4.28% (active),97.7%,93.1%,96.5%,72.2%,95.3%,107%,92.4%,99.4%,92%,88.8%,96.8%,97.8%,75.3%,-11.1% (active),95.4%,89.3%,83.4%,108%
CC1(C)Cc2c(Br)c(Br)c(Br)c(OCC(O)CN3CCN(c4ccccn4)CC3)c2O1 (stereo not given),106%,36.4%,88.2%,57.4%,99.7%,79.1%,81.5%,95.1%,105%,99.2%,79.7%,69.7%,187%,101%,82.3%,48.5%,63.5%,92.9%,68.6%,115%
c1ccc([Se]CCCN2CCN(CCC[Se]c3ccccc3)CC2)cc1,109%,129%,123%,98.8%,44.6%,109%,-58.4% (active),112%,104%,90.3%,90.9%,96.3%,100%,119%,101%,102%,101%,92.3%,91.6%,111%
COc1cc(NC(C)CCCN2C(=O)c3ccccc3C2=O)c2nc(C)ccc2c1OC (stereo not given),103%,66.5%,104%,78.3%,96.4%,104%,93.5%,99.4%,102%,99.9%,89.8%,98.4%,82.6%,99.7%,94.2%,81.1%,88.5%,74.9%,85.7%,97.4%
